Measurements as given in PubChem BioAssay (NCI).
About 79,000 compounds went through this panel and 15% of them were active in at least one assay; those are over-represented in the sample as a whole. Cut-off read from the data, not from the text of the source: active = growth inhibition above about 70%; inactive = the rest.

What was measured:
[1] = NCI Yeast Anticancer Drug Screen. Data for the rad50 strain (AID 155);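 note: 0% = growth of vehicle-only cultures of the same strain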; settings: S. cerevisiae rad50 strain growth inhibition; at 50.0 µM; hits give high values
Method in brief: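 Readout: growth inhibition relative to vehicle-treated cultures. Compound exposure was carried out in a genetically defined yeast strain deficient in DNA damage repair.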

[2] = NCI Yeast Anticancer Drug Screen. Data for the mec2-1 strain (AID 157); settings: S. cerevisiae mec2-1 strain, at 50.0 µM, hits give high values
Method in brief: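 Using mec2-1 yeast: add compound, measure growth, express inhibition versus vehicle-treated cultures.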

[3] = NCI Yeast Anticancer Drug Screen. Data for the sgs1 mgt1 strain (AID 161);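 note: 0% = growth of cultures given vehicle only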; settings: S. cerevisiae sgs1 mgt1 strain, at 50.0 µM, hits give high values
Method in brief: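 Percent growth inhibition was derived by comparing compound-exposed mutant yeast with vehicle-exposed cultures. The strain carries alterations in DNA damage repair.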

[4] = NCI Yeast Anticancer Drug Screen. Data for the cln2 rad14 strain (AID 165);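 note: 0% = growth equal to vehicle treated cultures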; settings: S. cerevisiae cln2 rad14 strain, at 50.0 µM, hits give high values
Method in brief: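 Yeast strain cln2 rad14, bearing defects in cell cycle control and DNA repair, serves as the test system; values reflect growth inhibition compared with vehicle.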

[5] = NCI Yeast Anticancer Drug Screen. Data for the bub3 strain (AID 167); settings: S. cerevisiae bub3 mutant strain, at 50.0 µM, hits give high values
Method in brief: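 Readout: yeast growth inhibition, expressed relative to vehicle-only wells. The test organism is a mutant strain from a panel with lesions in DNA repair or checkpoint genes.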

[6] = NCI Yeast Anticancer Drug Screen. Data for the mlh1 rad18 strain (AID 175); settings: S. cerevisiae mlh1 rad18 strain growth inhibition; at 50.0 µM; hits give high values
Method in brief: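 Steps: expose repair-defective yeast to compound; measure growth; express inhibition against vehicle-treated controls.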

Measured: growth inhibition

Cc1sc2nc3n(c(=O)c2c1C)N=C(c1ccccc1)CS3
inactive: [1] -29.4% | [2] -11.8% | [3] -33.3% | [4] 11.1% | [5] -31.4% | [6] -17.2%

C=CCOC(=O)C(CC=C)C(C)=O (stereo unspecified)
inactive: [1] 3.3% | [2] -21.9% | [3] -17.1% | [4] -5.05% | [5] -19.8% | [6] -11.4%

Clc1cc(Cl)nc(Cl)n1
inactive: [1] 2.4% | [2] -7.1% | [3] -4.95% | [4] 21.1% | [5] 4.6% | [6] -1.65%

CCOS(=O)(=O)CC(C)C(C)C (stereo unspecified)
inactive: [1] 4.75% | [2] -17.3% | [3] -7.8% | [4] -18.1% | [5] -5.65% | [6] -9.1%

C[N+](C)(C)CCCSc1nc2ccccc2[nH]1
inactive: [1] 9.6% | [2] -7.15% | [3] -52% | [4] -30.9% | [5] -24.4% | [6] -15.5%

CCOC(=O)CNC(=O)C(CSSCC(NC(=O)OCc1ccccc1)C(=O)OC)NC(=O)C(NC(=O)OCc1ccccc1)C(C)C (stereo unspecified)
inactive: [1] 7.65% | [2] 21.3% | [3] 14.5% | [4] -1.65% | [5] -11.7% | [6] 56.6%

CCC(CC)C(=O)OCCOCCOC
inactive: [1] 30.2% | [2] 11.8% | [3] 14.9% | [4] 7.9% | [5] 23.6% | [6] 36.9%

COc1cc2c(cc1O)C(C)C(c1ccccc1)O2 (stereo unspecified)
inactive: [1] 3.95% | [2] 4.8% | [3] 9.45% | [4] -21.1% | [5] 7.15% | [6] 13.2%

C(=C\c1ccccn1)/c1ccc(/C=C/c2ccccn2)cc1
inactive: [1] -31.2% | [2] 18.6% | [3] 8.3% | [4] -26.8% | [5] 3.25% | [6] 13.7%

Cc1cc(=O)[nH]c(-n2[nH]c(C)c(CCO)c2=O)n1
inactive: [1] -13.3% | [2] -17.2% | [3] 14.8% | [4] 19.9% | [5] -5.9% | [6] 18.4%

COc1cc(NS(C)(=O)=O)ccc1Nc1c2ccc(N(C)C)cc2nc2cc(N(C)C)ccc12
inactive: [1] 29.1% | [2] -4.8% | [3] 1.05% | [4] 6.7% | [5] -8.6% | [6] -9.85%

Cc1cc([N+](=O)[O-])c(Cl)cc1Cl
inactive: [1] -22.8% | [2] 25.3% | [3] -9.35% | [4] 26.5% | [5] 12.2% | [6] 5.5%

CC(/C=C/C(=O)c1sc(C(N)=S)nc1C)=C\c1ccccc1
inactive: [1] 4.55% | [2] -13.1% | [3] -6.8% | [4] 10.8% | [5] -5.8% | [6] 22.2%

CC(C=O)CCC(C)(O)C=O (stereo unspecified)
inactive: [1] -9.4% | [2] -7.8% | [3] -7% | [4] 8.65% | [5] -10.5% | [6] 1.45%

CS(=O)c1ccc(C(F)(F)F)cc1C(=O)O (stereo unspecified)
inactive: [1] -3.3% | [2] 9.95% | [3] 9.7% | [4] -24.4% | [5] -20.5% | [6] 9.85%

COC1OC(COC(=O)c2ccccc2)C(SC(=O)c2ccccc2)C1OC(=O)c1ccccc1 (stereo unspecified)
inactive: [1] -21.1% | [2] -1.35% | [3] -32.5% | [4] -2% | [5] -1.4% | [6] -12.5%

CC(=O)NC(CCCCNC(=O)N(C)N=O)C(=O)NCc1ccccc1 (stereo unspecified)
inactive: [1] -41.1% | [2] -17.6% | [3] -12.2% | [4] -4.3% | [5] -26.8% | [6] -12.8%

CCCP1(=O)C=C(C)C(=C(Cl)Cl)C(C)=C1 (stereo unspecified)
inactive: [1] 6.9% | [2] -19.2% | [3] -7.55% | [4] 13.6% | [5] -10.4% | [6] 6.4%

C=CNc1cccc2ccccc12
inactive: [1] 13.8% | [2] 11.6% | [3] 14.2% | [4] 5.85% | [5] 25.1% | [6] 14.7%

CCOC(=O)c1c(/N=C/c2cc(Br)cc(Br)c2O)sc2c1CCCC2
inactive: [1] -14.2% | [2] -19.1% | [3] -13.2% | [4] -15.1% | [5] -13.9% | [6] -25.1%

CCOC(=O)C1Oc2ccccc2O1
inactive: [1] 11.8% | [2] -14.6% | [3] -7% | [4] -41.1% | [5] -13.1% | [6] -10.8%

S=P(c1ccccc1)(c1ccccc1)C(P(c1ccccc1)c1ccccc1)P(c1ccccc1)c1ccccc1
inactive: [1] 47.9% | [2] 49.9% | [3] 46.1% | [4] 49.7% | [5] 33.5% | [6] 62%

COCn1ccnc1C(=O)c1ccccc1
inactive: [1] -11.4% | [2] -13.8% | [3] -9.65% | [4] -27.1% | [5] -7.25% | [6] -5.15%

Oc1ccccc1C=Nc1ccccc1
inactive: [1] 29% | [2] 1.95% | [3] 0% | [4] 6.8% | [5] -1.25% | [6] -2.4%

Cc1nc2ccccc2c(=O)n1NC(=S)Nc1cccc(Cl)c1
inactive: [1] 7.35% | [2] -35.3% | [3] 28.1% | [4] -12.8% | [5] -8.2% | [6] -26.8%

CCNC(=O)C1CCN(Cc2c[nH]c3ccccc23)CC1
inactive: [1] -19.4% | [2] 0.1% | [3] 33.2% | [4] -12.9% | [5] 0.6% | [6] -18.1%

CCOC(=O)C(/C=N/Nc1ccc([N+](=O)[O-])cc1[N+](=O)[O-])Oc1cccc(OC)c1 (stereo unspecified)
inactive: [1] -8.85% | [2] -8.4% | [3] -19.8% | [4] -15.1% | [5] -8.75% | [6] -1.55%

O=C1C=C(Nc2ccc3ccccc3c2[N+](=O)[O-])c2ccccc2C1=O
inactive: [1] 27.2% | [2] 17.4% | [3] 8.05% | [4] -16.4% | [5] 23.2% | [6] 7.1%

CN(C)CCCNc1cc[n+](C)c2cccc([N+](=O)[O-])c12
inactive: [1] 27.1% | [2] 15.4% | [3] 31.4% | [4] 20.4% | [5] 13.8% | [6] 27.3%

Cc1cccc(C)c1NC(=O)C(=O)CC(=O)c1sc(Nc2c(C)cccc2C)nc1C
inactive: [1] 12.1% | [2] -10.9% | [3] 26.2% | [4] -22.9% | [5] 16.6% | [6] 16.9%

Cc1ccccc1N(CCC#N)C1=NN(C(=O)CC(=O)Nc2ccc(Cl)cc2)C(c2ccccc2)C1 (stereo unspecified)
inactive: [1] 6.35% | [2] -9.05% | [3] -0.2% | [4] 15% | [5] -16.1% | [6] -5.35%

CC(CCOCC1CO1)OCC1CO1 (stereo unspecified)
inactive: [1] 13.8% | [2] -17.4% | [3] 3.85% | [4] 14.8% | [5] -17.5% | [6] 22.6%

CN(C)c1ccc(/C=C/c2ccnc3c(N)cccc23)cc1
inactive: [1] -3.95% | [2] -8.85% | [3] -14.4% | [4] -12.8% | [5] -10.9% | [6] 3.8%

CCOC(=O)C(Cc1cc(C)c(O)c(I)c1)NC(C)=O (stereo unspecified)
inactive: [1] -18.4% | [2] -1.1% | [3] -11.2% | [4] 4.2% | [5] 5.85% | [6] -5.85%

CC1(O)C=CC(=O)C=C1
inactive: [1] 0.05% | [2] 6.75% | [3] -15.2% | [4] 1.95% | [5] -24.1% | [6] -7.6%

Nc1ccc(C(C(=O)O)c2ccccc2)cc1Cl (stereo unspecified)
inactive: [1] 22.6% | [2] -9% | [3] 20.9% | [4] -1.55% | [5] 12.3% | [6] 5.65%

Cc1ccc(N=Nc2ccc(C)cc2NC(=O)c2ccc(Cl)cc2)cc1
inactive: [1] -3.15% | [2] 10.2% | [3] 17.1% | [4] -7.8% | [5] 32.3% | [6] 8.85%

O=C(c1ccccc1Cl)N1CCN(c2ccccc2)CC1
inactive: [1] 12.9% | [2] -3.4% | [3] 0% | [4] -28.5% | [5] 9.55% | [6] -6.85%

Cn1c(=O)c2c(nc(C3CC3)n2C)n(C)c1=O
inactive: [1] -1.15% | [2] -0.6% | [3] 5.65% | [4] -16.6% | [5] -0.55% | [6] 12.1%

CC1(C)CN2C(c3ccccc3)=NN(c3ccccc3)C2(C)C1 (stereo unspecified)
inactive: [1] -5.85% | [2] -18.4% | [3] 20.9% | [4] -23.1% | [5] 50.4% | [6] 6.15%

COc1cc(O)c(C(C)=O)c2c1C=CC(C)(C)O2
inactive: [1] -4.95% | [2] -47.1% | [3] -19.9% | [4] -16.8% | [5] -13.8% | [6] -14.7%
